The record followed here is article PMC5540273 (PLoS ONE, 2017).

Where only a bound is given, the exact number is not on record here.
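Note: kd values determined as follow-up on hits from a single-replicate KINOMEscan panel screen.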

This assay relates to CDKL1.
The term Kd denotes the concentration at which binding is half-saturated. The low end stands for a tighter complex, the high end for a looser complex. `Cn1cncc1C(=O)NC1CCN(c2ccnc(Nc3ccc(F)cc3)n2)C1` (centres unmarked) [GSK1379717] returned a dissociation constant Kd greater than 10 µM.

Turning to `Cn1cnc2c(N)ncnc21` [SKF-97623], the Kd is greater than 10 µM. Then `Cc1ccc(NC(=O)Nc2ccc(Cl)c(C(F)(F)F)c2)cc1-c1ccc(C(=O)Nc2ccncc2)cc1` [GSK1398470], with greater than 10 µM.

On to `Cn1cncc1-c1cc2c(Nc3ccc(OCc4ccccc4)cc3)ncnc2cn1` [GW281179], for which the dissociation constant (Kd) was greater than 10 µM. Then `NS(=O)(=O)c1cccc(N/C=C2\C(=O)Nc3ccc(S(=O)(=O)Cc4c(Cl)cccc4Cl)cc32)c1` [GSK398099], with greater than 10 µM; and `Cc1c(Cn2c(C)c(C)n3c(=O)cc(N4CCOCC4)nc23)cccc1C(F)(F)F` [GSK2328680], with greater than 10 µM.

`COc1ccc(Nc2nccc(N3CCC(NC(=O)C(C)c4ccc(Cl)cc4)C3)n2)cc1` (centres unmarked) [GSK1379735] gave a Kd greater than 10 µM. In turn, `CNC(=O)c1ccc(C)c(-n2c(C)cc(OCc3ccc(F)cc3F)c(Br)c2=O)c1` gave a Kd greater than 10 µM.
